From PubChem
Pf apPOL block: Pf-apPOL DNA polymerase inhibition; AID 1794808; hit rate 0.25% among 210,000; inhibition, % at 10 µM; Recombinant Pf-apPOL, molecular beacon fluorescence, 1.5 h
mHTT-CaM PPI inh: disrupts binding of mutant huntingtin to calmodulin | P42858 | AlphaScreen His-mHTT/GST-CaM binding, luminescence | inhibition, % at 15 µM | hit rate 3.6% among 190,000
Numbers stand for hits; . = inactive; / = no result given; ! = not active in a repeat. This is a sample that favours compounds with a hit; in the whole collection about 3.5% have one here. Cut-off read from the data, not from the text of the source: active = inhibition above about 50%; inactive = the rest.

SMILES	Pf apPOL block	mHTT-CaM PPI inh
COc1ccc(CC(C)(O)CNC(=O)c2ccccc2Br)cc1 (stereo unspecified)	.	.
Cc1ccc(NC(=O)CSc2nc3c([nH]c4ccccc43)c(=O)n2C)cc1Cl	.	.
CC(=O)Nc1cccc(N2CC(C(=O)Nc3nc4ccc(Cl)cc4s3)CC2=O)c1 (stereo unspecified)	.	52.5
CCOc1ccccc1C(=O)N1CCN(c2ccc(Cl)cc2)CC1	.	.
O=C(Cc1ccccc1)Nc1ccc(NC(=O)c2ccc(NC(=O)Cc3ccccc3)cc2)cc1	.	.
COc1cc(OC)cc(C(=O)N2CCC(c3noc(-c4ccccc4OC)n3)CC2)c1	.	.
N#CC1=C(S)NC(O)(c2ccccc2)C([n+]2ccc3ccccc3c2)C1c1ccncc1 (stereo unspecified)	.	.
CCN1c2cc(C)ccc2-n2cccc2C12CCN(C(=O)NCc1cccc(OC)c1)CC2	.	.
COc1ccccc1NC1=CC(=NS(=O)(=O)c2ccc(C)cc2)c2ccccc2C1=O	.	93.0
O=C(O)c1cc(N=Cc2ccc(Br)c([N+](=O)[O-])c2)ccc1O	.	.
O=C(C1CC1)N(CCn1cccn1)c1nc2c(Cl)cccc2s1	.	.
Cc1ccc([N+](=O)[O-])cc1NC(=O)C1CC1	.	.
O=C(Cc1ccccc1F)N1CCC(COc2ccccc2C(=O)N2CCOCC2)CC1	.	.
N#Cc1cccc(CN2CCCC(c3nncn3-c3ccccc3)C2)c1 (stereo unspecified)	.	.
Cc1cc([N+](=O)[O-])c(C)cc1-c1ccc(/C=C/c2cc(C(F)(F)F)[nH]c(=O)n2)o1	.	95!
COc1ccc(C=Nc2ccc3ncccc3c2)cc1	.	.
CCN(CCCNC(=O)Cc1cn(C)c2ccccc12)c1ccccc1	.	53.0
COc1cccc(C(=O)COC(=O)c2cc3ccccc3oc2=O)c1	.	.
COc1cccc2ccc(/C=C/c3cccc([N+](=O)[O-])c3)nc12	.	.
COCCNC(=O)C1(C)CCC(=O)N1Cc1ccc(OC)cc1OC (stereo unspecified)	.	.
O=C1Nc2ccccc2SC1c1ccccc1 (stereo unspecified)	.	/
COc1ccccc1NC(=O)c1c(NC(=O)c2ccccc2Cl)sc2c1CCC2	.	.
Cc1ccc(Cl)cc1-c1ccc(/C=C/[N+](=O)[O-])o1	.	77.4
Cc1csc(NC(=O)c2ccc(N3CCCC3)nn2)n1	.	72
O=C(NC1CCN(c2nnc3ccc(C(F)(F)F)cn23)CC1)c1ccccc1Cl	.	.
SMILES	Pf apPOL block	mHTT-CaM PPI inh
Cc1c(C(=O)N(C(=O)N2CCCCC2)c2ccccc2)cccc1[N+](=O)[O-]	.	.
Cc1ccc(N2C(=O)CSC2c2cc3c(cc2[N+](=O)[O-])OCO3)cc1C (stereo unspecified)	.	.
O=C(NCc1cccc(C(F)(F)F)c1)C1CCN(c2ccc(Cl)cc2)C1=O (stereo unspecified)	.	.
CC(=O)Nc1ccc2nc(-c3ccc4nc(NC(C)=O)sc4c3)[nH]c2c1	.	.
CC(C)(C)N=C1Nc2ccccc2CNC12CCN(C(=O)Cc1ccccc1F)C2 (stereo unspecified)	.	53.2
COc1ccc(/C=C2/SC(N3CCCCC3)=NC2=O)c(OC)c1	.	.
C=CCNC(=O)c1c[nH]c2ccc(S(=O)(=O)N(C)c3ccc(Br)cc3)cc2c1=O	.	55.0
CCOc1ccc(N(CC(=O)Nc2ccc(C(C)=O)cc2)S(C)(=O)=O)cc1	.	.
CCC[C@H]1[C@@H](OC(=O)NCc2ccccc2Cl)CC[C@@]23CCCN2C(=O)CCC[C@@H]13	.	.
COC(c1cccs1)c1c(C)[nH]c2ccccc12 (stereo unspecified)	.	60
CCCCC[C@@H](C)N1C[C@@H](COCc2ccccc2)Oc2cc(N3CC[C@@H](N(C)C)C3)ccc2S1(=O)=O	.	100.2
CC1C(=O)N(c2ccc(F)cc2F)CCN1C(=O)c1cccc(F)c1 (stereo unspecified)	.	.
Cc1[nH]c2ccccc2c1C(C[N+](=O)[O-])c1ccco1 (stereo unspecified)	.	.
Cc1ccc(NC(=O)Cc2nc(-c3ccccc3)n[nH]2)cc1F	.	.
Cc1cc(C(=O)Nc2nnc(-c3ccno3)o2)no1	.	.
O=C(NCCC1=CCCCC1)c1ncn[nH]1	.	94
COc1cccc(C(=O)N2CCN(c3cc(Cl)ccc3C)CC2)c1OC	.	100
COc1cc(Cl)c(/C=C2\C(=O)Nc3ccc(Br)cc32)cc1OC	.	.
O=C1NC2(CCN(Cc3ccccc3)CC2)N=C1c1cccc(F)c1	.	.
Cc1cc(C)c(CNC(=O)C2CC(=O)N(c3cccc(NC(=O)C(C)C)c3)C2)c(C)c1 (stereo unspecified)	.	.
COc1ccccc1C(NC(C)=O)c1cc([N+](=O)[O-])c2cccnc2c1O (stereo unspecified)	.	100.0
Clc1ccc(C2CC(c3cccc(Br)c3)Nc3ncnn32)cc1 (stereo unspecified)	.	53
COc1cc(C(CCN2CCCC2)c2c(OC)cc(OC)c3c2OC(=O)CC3c2ccc(N(C)C)cc2)cc(OC)c1OC (stereo unspecified)	.	75
CCOc1cccc(N2C(=O)CC(N3CCCCC3)C2=O)c1 (stereo unspecified)	.	.
CCCCC(CC)CNC(CC(=O)Nc1ccc(F)cc1)C(=O)O (stereo unspecified)	.	.
SMILES	Pf apPOL block	mHTT-CaM PPI inh
CCC1=NN(C(=O)c2ccc(I)cc2)C(O)(C(F)(F)F)C1 (stereo unspecified)	.	.
Nc1ccc2c(c1)/C(=C/c1ccccc1)c1ccccc1-2	.	100
O=C(Nc1cc(Cl)ccc1O)c1cc2n(n1)C(C(F)(F)F)CC(c1ccc(Cl)cc1)N2 (stereo unspecified)	.	89
O=C(Nc1ccccc1Cl)c1cnc(-c2ccccc2)nc1-c1ccncc1	.	.
CSc1nc2ccccc2c(=O)n1O	/	.
Cc1cccc(C(C)C)c1NS(=O)(=O)c1cc(Cl)ccc1Cl	.	.
O=C(NNC(=O)c1ccc(Cl)cc1)C(=O)NNC(=O)c1ccc(Cl)cc1	90.4	/
CCn1cc2c3c(cccc31)CN(C(=O)NCc1cccc(OC)c1)CC2	.	.
COc1cc(C(CCN2CCCC2)c2c(OC)cc(OC)c3c(C)cc(=O)oc23)cc(OC)c1OC (stereo unspecified)	.	.
O=C(Nc1c2c(nn1-c1ccc([N+](=O)[O-])cc1)CSC2)c1cccs1	.	55.0
CCOCCCNC(=O)c1c[nH]c2ccc(S(=O)(=O)N(C)c3ccc(Cl)cc3)cc2c1=O	.	.
O=C(CC1=CCCCC1)NC1CCc2[nH]c3ccc(Br)cc3c2C1 (stereo unspecified)	.	100
